Experimental data reported in PubChem BioAssay AID1159580 (chemical genetic matrix, 2015).
Where “and” joins values, the source holds several entries; their conditions need not be identical. Identical values can stand only once. The campaign covered roughly 5,500 compounds. About 2,000 (36%) were called active. About 18% were inconclusive and are not listed. The list shows a part of the results. Unmarked numbers belong to inactive results. Rule as the data show it: active = normalized growth mostly below about 0.91 (no sharp cut-off); inconclusive = no clear call, values can overlap the other calls; inactive = mostly above about 0.92.

Experiment: chemical genetic growth profiling, strain panel (AID 1159580);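 also: tested at 20 µM; growth read once vehicle control cultures reached saturation at 30 °C; 1 = growth at the plate median or of vehicle wells; lower values mean less growth of the strain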
Details: S. cerevisiae deletion strains, growth OD

Q: For `CCc1ccc2c(O)c3c(cc2c1C(=O)OC)C(=O)c1c(O)ccc(O)c1C3=O`, which normalized growth (locus YAL013W, strain DEP1, hits give low values) is on record?
A: 0.989

Q: What about the normalized growth (locus YAL021C, strain ccr4, hits give low values) of the same compound?
A: 0.963

Q: And the normalized growth (locus YAL026C, strain drs2, hits give low values)?
A: 0.915

Q: What about the normalized growth (locus YAL030W, strain snc1, hits give low values) of the same compound?
A: 0.992

Q: And the normalized growth (locus YBL061C, strain skt5, hits give low values)?
A: 0.975

Q: What about the normalized growth (locus YBR009C, strain hhf1, hits give low values) of the same compound?
A: 0.981

Q: What about the normalized growth (locus YBR021W, strain FUR4, hits give low values) of the same compound?
A: 1.02

Q: And the normalized growth (locus YBR023C, strain chs3, hits give low values)?
A: 0.975

Q: What about the normalized growth (locus YBR171W, strain sec66, hits give low values) of the same compound?
A: 0.97

Q: What about the normalized growth (locus YBR229C, strain ROT2, hits give low values) of the same compound?
A: 0.956

Q: And the normalized growth (locus YBR231C, strain swc5, hits give low values)?
A: 0.997

Q: What about the normalized growth (locus YBR279W, strain paf1, hits give low values) of the same compound?
A: 0.99

Q: And the normalized growth (locus YCL011C, strain gbp2, hits give low values)?
A: 0.984

Q: What about the normalized growth (locus YCL016C, strain dcc1, hits give low values) of the same compound?
A: 0.988

Q: What about the normalized growth (locus YCL029C, strain bik1, hits give low values) of the same compound?
A: 0.975

Q: What about the normalized growth (locus YCL069W, strain vba3, hits give low values) of the same compound?
A: 0.981

Q: And the normalized growth (locus YCR088W, strain abp1, hits give low values)?
A: 0.981

Q: And the normalized growth (locus YDL005C, strain med2, hits give low values)?
A: 0.997

Q: What about the normalized growth (locus YDL035C, strain GPR1, hits give low values) of the same compound?
A: 0.984

Q: And the normalized growth (locus YDL040C, strain nat1, hits give low values)?
A: 1

Q: And the normalized growth (locus YDL074C, strain BRE1, hits give low values)?
A: 1.03

Q: What about the normalized growth (locus YDL101C, strain DUN1, hits give low values) of the same compound?
A: 0.978

Q: And the normalized growth (locus YDL134C, strain PPH21, hits give low values)?
A: 0.964

Q: And the normalized growth (locus YDL185W, strain tfp1, hits give low values)?
A: 0.978

Q: And the normalized growth (locus YDL192W, strain arf1, hits give low values)?
A: 0.958

Q: What about the normalized growth (locus YDR001C, strain nth1, hits give low values) of the same compound?
A: 0.972

Q: What about the normalized growth (locus YDR069C, strain doa4, hits give low values) of the same compound?
A: 0.909

Q: And the normalized growth (locus YDR101C, strain arx1, hits give low values)?
A: 1.02

Q: And the normalized growth (locus YDR137W, strain rgp1, hits give low values)?
A: 0.91

Q: And the normalized growth (locus YDR159W, strain sac3, hits give low values)?
A: 0.944

Q: What about the normalized growth (locus YDR162C, strain NBP2, hits give low values) of the same compound?
A: 0.935

Q: And the normalized growth (locus YDR195W, strain ref2)?
A: 0.962

Q: What about the normalized growth (locus YDR297W, strain sur2, hits give low values) of the same compound?
A: 0.98

Q: What about the normalized growth (locus YDR318W, strain mcm21, hits give low values) of the same compound?
A: 0.951

Q: And the normalized growth (locus YDR334W, strain swr1, hits give low values)?
A: 0.923

Q: What about the normalized growth (locus YDR335W, strain msn5, hits give low values) of the same compound?
A: 0.971

Q: What about the normalized growth (locus YDR388W, hits give low values) of the same compound?
A: 0.978

Q: What about the normalized growth (locus YDR392W, strain spt3, hits give low values) of the same compound?
A: 0.926

Q: And the normalized growth (locus YDR502C, strain sam2, hits give low values)?
A: 0.974

Q: And the normalized growth (locus YEL003W, strain gim4, hits give low values)?
A: 0.996

Q: What about the normalized growth (locus YEL037C, strain rad23, hits give low values) of the same compound?
A: 0.977

Q: What about the normalized growth (locus YEL061C, strain CIN8 (second series), hits give low values) of the same compound?
A: 0.97

Q: And the normalized growth (locus YEL061C, strain CIN8, hits give low values)?
A: 0.978

Q: And the normalized growth (locus YER015W, strain faa2, hits give low values)?
A: 0.974

Q: And the normalized growth (locus YER016W, strain bim1, hits give low values)?
A: 0.986

Q: And the normalized growth (locus YER110C, hits give low values)?
A: 0.979

Q: And the normalized growth (locus YER111C, strain swi4, hits give low values)?
A: 0.927

Q: And the normalized growth (locus YER155C, strain BEM2 (second series), hits give low values)?
A: 0.909

Q: What about the normalized growth (locus YER155C, strain BEM2, hits give low values) of the same compound?
A: 1

Q: What about the normalized growth (locus YER167W, strain BCK2, hits give low values) of the same compound?
A: 0.987

Q: What about the normalized growth (locus YFR010W, strain ubp6, hits give low values) of the same compound?
A: 0.874 (active)

Q: What about the normalized growth (locus YGL078C, strain dbp3, hits give low values) of the same compound?
A: 1.01

Q: And the normalized growth (locus YGL086W, strain mad1, hits give low values)?
A: 0.987

Q: And the normalized growth (locus YGL167C, strain pmr1, hits give low values)?
A: 0.979

Q: And the normalized growth (locus YGL173C, strain kem1, hits give low values)?
A: 0.972

Q: And the normalized growth (locus YGL227W, strain vid30, hits give low values)?
A: 1

Q: What about the normalized growth (locus YGL240W, strain doc1, hits give low values) of the same compound?
A: 0.978

Q: And the normalized growth (locus YGL248W, strain PDE1, hits give low values)?
A: 0.955

Q: And the normalized growth (locus YGL253W, strain hxk2, hits give low values)?
A: 0.982

Q: What about the normalized growth (locus YGR135W, strain pre9, hits give low values) of the same compound?
A: 0.94

Q: What about the normalized growth (locus YGR252W, strain gcn5, hits give low values) of the same compound?
A: 0.977

Q: And the normalized growth (locus YHR013C, strain ard1, hits give low values)?
A: 0.996

Q: What about the normalized growth (locus YHR027C, strain rpn1, hits give low values) of the same compound?
A: 0.994

Q: What about the normalized growth (locus YHR030C, strain SLT2, hits give low values) of the same compound?
A: 0.986 and 0.951

Q: And the normalized growth (locus YHR079C, strain IRE1 (second series), hits give low values)?
A: 0.997

Q: And the normalized growth (locus YHR079C, strain IRE1, hits give low values)?
A: 0.954

Q: And the normalized growth (locus YHR094C, strain hxt1, hits give low values)?
A: 0.978

Q: And the normalized growth (locus YHR129C, strain ARP1, hits give low values)?
A: 0.978

Q: And the normalized growth (locus YHR142W, strain chs7, hits give low values)?
A: 0.879

Q: And the normalized growth (locus YHR200W, strain rpn10, hits give low values)?
A: 0.963

Q: What about the normalized growth (locus YIL066C, strain RNR3, hits give low values) of the same compound?
A: 0.966

Q: What about the normalized growth (locus YIL073C, strain SPO22, hits give low values) of the same compound?
A: 1.03

Q: What about the normalized growth (locus YIL125W, strain kgd1, hits give low values) of the same compound?
A: 0.989

Q: What about the normalized growth (locus YIR030C, strain dcg1, hits give low values) of the same compound?
A: 0.998

Q: What about the normalized growth (locus YJL092W, strain hpr5, hits give low values) of the same compound?
A: 0.976

Q: And the normalized growth (locus YJL095W, strain BCK1 (second series), hits give low values)?
A: 0.973

Q: And the normalized growth (locus YJL095W, strain BCK1, hits give low values)?
A: 0.928 and 0.964

Q: And the normalized growth (locus YJL115W, strain asf1, hits give low values)?
A: 0.966

Q: What about the normalized growth (locus YJL129C, strain trk1, hits give low values) of the same compound?
A: 0.986

Q: What about the normalized growth (locus YJL134W, strain LCB3, hits give low values) of the same compound?
A: 0.99

Q: And the normalized growth (locus YJL154C, strain vps35, hits give low values)?
A: 0.987

Q: And the normalized growth (locus YJL164C, strain tpk1, hits give low values)?
A: 0.968

Q: What about the normalized growth (locus YJL166W, strain qcr8, hits give low values) of the same compound?
A: 0.961

Q: What about the normalized growth (locus YJL168C, strain set2, hits give low values) of the same compound?
A: 0.982

Q: And the normalized growth (locus YJL187C, strain SWE1 (second series), hits give low values)?
A: 0.959

Q: What about the normalized growth (locus YJL187C, strain SWE1, hits give low values) of the same compound?
A: 0.98

Q: What about the normalized growth (locus YJR043C, strain POL32, hits give low values) of the same compound?
A: 0.979
